ATG4B inh: ATG4B (human) cysteine protease inhibition. Q9Y4P1. ATG4B cleavage of LC3-PLA2, NBD-HPC fluorescence, 1 h. inhibition, % at 8.33 µM. 340,000 compounds, 0.51% hits; in the data active = inhibition above about 40%
PREPL inh: inhibitors of human prolyl oligopeptidase-like enzyme PREPL. Q4J6C6. inhibition, % at 5.96 µM. AID 2751. recombinant PREPL, fluorescence polarization activity-based probe. 320,000 compounds, 0.68% hits; in the data active = inhibition above about 43%;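 note: 0% = enzyme with DMSO and 100% = wells lacking enzyme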
Target sequence (Q4J6C6 whole entry, looked up): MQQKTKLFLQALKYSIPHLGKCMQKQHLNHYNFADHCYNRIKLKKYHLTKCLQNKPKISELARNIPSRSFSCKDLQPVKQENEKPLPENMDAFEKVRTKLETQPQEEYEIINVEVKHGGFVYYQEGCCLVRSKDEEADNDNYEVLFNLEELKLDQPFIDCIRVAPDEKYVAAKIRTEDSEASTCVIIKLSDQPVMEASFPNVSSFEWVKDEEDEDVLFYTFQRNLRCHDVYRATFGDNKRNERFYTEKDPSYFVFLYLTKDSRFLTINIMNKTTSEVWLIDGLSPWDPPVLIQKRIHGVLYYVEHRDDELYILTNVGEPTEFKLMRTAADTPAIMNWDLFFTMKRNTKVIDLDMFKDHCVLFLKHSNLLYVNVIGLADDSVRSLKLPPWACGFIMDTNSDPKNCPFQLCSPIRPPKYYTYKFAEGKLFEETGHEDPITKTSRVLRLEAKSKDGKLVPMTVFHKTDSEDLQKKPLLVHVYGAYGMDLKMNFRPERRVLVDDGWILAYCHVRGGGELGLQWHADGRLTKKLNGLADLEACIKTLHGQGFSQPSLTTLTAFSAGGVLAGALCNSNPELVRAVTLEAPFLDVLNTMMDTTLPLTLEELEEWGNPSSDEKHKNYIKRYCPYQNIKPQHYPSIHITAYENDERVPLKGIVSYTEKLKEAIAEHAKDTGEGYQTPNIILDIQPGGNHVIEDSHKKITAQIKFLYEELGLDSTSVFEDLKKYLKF
MEKK2wt PB1 HTS: raises or lowers MEK5 binding to wildtype human MEKK2 PB1 domain | bead flow cytometry, Alexa488-MEK5 binding to MEKK2 WT; actives lie on both sides | binding response (% of control), % at 10 µM | 290,000 compounds, 1.1% hits | AID 1531; in the data active = binding response below about 67% or above about 130%
UBC13 inh: blocks human UBC13 polyubiquitin chain formation. 330,000 compounds, 0.47% hits. AID 485273. P61088. TR-FRET. inhibition, % at 20 µM; in the data active = inhibition above about 45%, passing the limit was not always enough
MEKK3 PB1 HTS: raises or lowers MEK5 binding to the human MEKK3 PB1 domain | bead-based flow cytometry, Alexa488-MEK5 binding to MEKK3; actives lie on both sides; 0 = blocked by unlabeled MEK5, 100 = vehicle | Q99759 | binding response (% of control), % at 10 µM | 290,000 compounds, 1.4% hits;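 active = binding response more than 3 SD above or below the average of its plate-row segment, actives on both sides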;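 note: Alexa488 bead fluorescence after subtracting the streptavidin-only scavenger bead signal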
MEKK2 mut-MEK5: signal of MEK5 binding to mutant human MEKK2 PB1 domain | bead flow cytometry, Alexa488-MEK5 binding to MEKK2 mutant | percent response, % at 10 µM | 290,000 compounds, 0.35% hits; in the data active = percent response above about 24%, passing the limit was not always enough
ATG4B confirm: ATG4B (human) inhibition, single-dose confirmed. AID 504757. shares compounds with ATG4B inh. 320 compounds, 92% hits. inhibition, % at 8.33 µM. ATG4B protease fluorescent substrate cleavage assay; in the data active = inhibition above about 39%
PLA2 ctr: PLA2 (human) inhibition in ATG4B counter-screen; shares compounds with ATG4B inh; purified PLA2, NBD-C6-HPC fluorescence, 45 min; inhibition, % at 8.33 µM; 1,600 compounds, 66% hits; in the data active = inhibition above about 50%
Numbers without * were called inactive. A selection: hits, their analogues and other compounds. The true share with any hit is near 3.1%.

What do the screens show for `COc1ccc(CC(=O)Nc2nc3ccccc3[nH]2)cc1`?
ATG4B inh: -7; PREPL inh: -19; MEKK2wt PB1 HTS: 95; UBC13 inh: 2; MEKK3 PB1 HTS: 96; MEKK2 mut-MEK5: -11

What do the screens show for `c1ccc(Nc2nc(-c3ccccn3)cs2)cc1`?
ATG4B inh: 6; PREPL inh: 25; MEKK2wt PB1 HTS: 109; UBC13 inh: -15; MEKK3 PB1 HTS: 112; MEKK2 mut-MEK5: 3

Results for COc1cc(C(=O)N2CCN(c3ccccc3)CC2)c2ccccc2n1 ?
ATG4B inh: 2

Results for CN(C(=O)c1cccc(NC(=O)Cc2ccc([N+](=O)[O-])cc2)c1)C1CC1 ?
ATG4B inh: -12; PREPL inh: -14; UBC13 inh: -2

Results for O=C(c1ccc(Cl)c(S(=O)(=O)Nc2ccccc2C(=O)N2CCc3ccccc3C2)c1)N1CCc2ccccc2C1 ?
ATG4B inh: 48*; PREPL inh: 30; MEKK2wt PB1 HTS: 99; UBC13 inh: -29; MEKK3 PB1 HTS: 102; MEKK2 mut-MEK5: -2; ATG4B confirm: 62*; PLA2 ctr: 38

What do the screens show for `CCOc1ccc(NC(=O)CC2C(=O)N(CC)C(=S)N2CCN2CCOCC2)cc1` (stereo not given)?
ATG4B inh: -16; PREPL inh: 10; MEKK2wt PB1 HTS: 103; UBC13 inh: -4; MEKK3 PB1 HTS: 103; MEKK2 mut-MEK5: 0

Results for Cc1nn(CC(=O)N2CCCC2)c(=O)c2cc3cc(F)ccc3n12 ?
ATG4B inh: -1; PREPL inh: 4; MEKK2wt PB1 HTS: 100; UBC13 inh: -1; MEKK3 PB1 HTS: 100; MEKK2 mut-MEK5: 1

What do the screens show for `CC1CCc2sc(C(=O)N3CCC(C(N)=O)CC3)cc2C1` (stereo not given)?
ATG4B inh: 43*; PREPL inh: -1; UBC13 inh: -4; ATG4B confirm: 66*; PLA2 ctr: 33

How did Cc1ccc(-c2ccc(/C=N\NC(=O)c3cc4c(ccc5ccccc54)o3)o2)cc1[N+](=O)[O-] do in these assays?
ATG4B inh: 3; PREPL inh: 7; UBC13 inh: -19

Results for O=C(CSc1nccn1-c1ncc(C(F)(F)F)cc1Cl)c1ccc(Br)cc1 ?
ATG4B inh: 104*; PREPL inh: 1; MEKK2wt PB1 HTS: 100; UBC13 inh: 1; MEKK3 PB1 HTS: 98; MEKK2 mut-MEK5: 6; PLA2 ctr: 10

How did CON(C)C(=O)CC(CN(Cc1ccccc1)C(=O)OC(C)(C)C)c1ccc(Cl)cc1 (stereo not given) do in these assays?
ATG4B inh: 53*; PREPL inh: 8; UBC13 inh: -2; PLA2 ctr: 79*

What do the screens show for `Cc1ccc(C)c(S(=O)(=O)N2CCN(C(=O)Cc3ccc(S(=O)(=O)N4CCOCC4)s3)CC2)c1`?
ATG4B inh: -2; PREPL inh: 9; UBC13 inh: -3

What do the screens show for `Cc1ccc(C(C(=O)NC2CCCC2)N(Cc2cccnc2)C(=O)c2snc(C(N)=O)c2N)o1` (stereo not given)?
ATG4B inh: 0; PREPL inh: 2; MEKK2wt PB1 HTS: 90; UBC13 inh: 42; MEKK3 PB1 HTS: 89; MEKK2 mut-MEK5: -11

How did O=C(N/N=C/c1ccc(-c2ccc(Cl)c(C(=O)O)c2)o1)c1cc2c(ccc3ccccc32)o1 do in these assays?
ATG4B inh: 42*; PREPL inh: 6; MEKK2wt PB1 HTS: 73; UBC13 inh: 17; MEKK3 PB1 HTS: 70; MEKK2 mut-MEK5: -32; PLA2 ctr: 63*

How did CCOC(=O)C1=C(C)N=c2s/c(=C/c3cccc([N+](=O)[O-])c3O)c(=O)n2C1c1ccccc1 (stereo not given) do in these assays?
ATG4B inh: 58*; PREPL inh: -8; MEKK2wt PB1 HTS: 106; UBC13 inh: -102; MEKK3 PB1 HTS: 107; MEKK2 mut-MEK5: 5; PLA2 ctr: 27

What do the screens show for `COC(=O)CCCC1=CC2=CC(=O)C(C)(OC(=O)c3cccs3)C(=O)C2=CN1C1CCCCC1` (stereo not given)?
ATG4B inh: 4; PREPL inh: 14; MEKK2wt PB1 HTS: 94; UBC13 inh: -50; MEKK3 PB1 HTS: 97; MEKK2 mut-MEK5: 3

How did CCCC(C(=O)NC1CCCC1)N(C(=O)c1snc(C(N)=O)c1N)c1ccc(OCC)cc1 (stereo not given) do in these assays?
ATG4B inh: 3; PREPL inh: 5; MEKK2wt PB1 HTS: 97; UBC13 inh: -2; MEKK3 PB1 HTS: 100; MEKK2 mut-MEK5: -3

What do the screens show for `O=C(NNC(=O)c1cccs1)c1ccc2ccccc2c1`?
ATG4B inh: 3; PREPL inh: 5; MEKK2wt PB1 HTS: 92; UBC13 inh: -4; MEKK3 PB1 HTS: 94; MEKK2 mut-MEK5: -10

How did COc1cc(C=O)ccc1OCc1ccccc1Br do in these assays?
ATG4B inh: 53*; PREPL inh: 13; MEKK2wt PB1 HTS: 94; UBC13 inh: 3; MEKK3 PB1 HTS: 93; MEKK2 mut-MEK5: -3; PLA2 ctr: 52*

How did O=C(CSc1ccccc1F)NCC1(N2CCCCC2)CCCCC1 do in these assays?
ATG4B inh: -4; PREPL inh: 28; UBC13 inh: 0

How did O=C1C=C(N2CCOCC2)c2ccccc2C1=O do in these assays?
ATG4B inh: 64*; PREPL inh: 16; MEKK2wt PB1 HTS: 101; UBC13 inh: -195; MEKK3 PB1 HTS: 99; MEKK2 mut-MEK5: 0; ATG4B confirm: 53*; PLA2 ctr: -19

Results for Cc1ccccc1NC(=S)NCCSc1ccc(Cl)cc1 ?
ATG4B inh: 45*; PREPL inh: -2; MEKK2wt PB1 HTS: 97; UBC13 inh: -5; MEKK3 PB1 HTS: 99; MEKK2 mut-MEK5: 1; PLA2 ctr: 51*

How did O=C(Nc1sc(-c2ccccc2)cc1C(=O)O)c1ccccc1 do in these assays?
ATG4B inh: 68*; PREPL inh: 22; MEKK2wt PB1 HTS: 103; UBC13 inh: -4; MEKK3 PB1 HTS: 104; MEKK2 mut-MEK5: 1; PLA2 ctr: 81*

How did COc1ccc(NC(=O)Cc2cccs2)c(OC)c1 do in these assays?
ATG4B inh: -6; PREPL inh: -2; MEKK2wt PB1 HTS: 111; UBC13 inh: 0; MEKK3 PB1 HTS: 103; MEKK2 mut-MEK5: 4

Results for O=C(c1ccc(Cl)cc1)c1oc2ccccc2c1CS(=O)(=O)c1ccccc1 ?
ATG4B inh: 43*; PREPL inh: 4; MEKK2wt PB1 HTS: 94; UBC13 inh: 9; MEKK3 PB1 HTS: 104; MEKK2 mut-MEK5: 0; PLA2 ctr: -11

High-throughput results (PubChem BioAssay)
